# Bioassay records as filed in PubChem BioAssay.
# Shown is part of a subset that was picked to be rich in hits.
# Pf Dd2 growth: qHTS Primary assay for Inhibitors of Plasmodium falciparum Dd2 growth in vitro; P. falciparum Dd2 growth, SYBR Green, 72 h; Potency, µM (titrated, usually from 28.9 µM), inactives show at the top dose activity, negative = inhibition, usual class: inhibitors; actives 4.3% (n = 120,000); active = well fitted inhibition curve with a large enough effect;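 note: plate controls were DMSO vehicle for no effect and reference drug for full effect; nearly all actives have a fitted effect of over 65% in size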
#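 Infected erythrocytes (Dd2, 0.3% parasitemia, 2.5% hematocrit final) are added to compound in RPMI-1640/Albumax II medium, grown 72 h at 37C in low oxygen, then lysed with saponin/Triton-X containing SYBR Green and read by fluorescence.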
# The depositor's hits bear a star; i = inactive; [ ] = remark or other dose. Potency is the fitted concentration of half-maximal effect.
SMILES,Pf Dd2 growth
CCOC(=O)C1CCCN(S(=O)(=O)c2cc(Br)cc3c2N(C(=O)CC)CC3)C1 (stereo not given),3.5µM*
COc1cc(CNCCc2ccc(Cl)cc2)ccc1OCC(O)CN1CCOCC1 (stereo not given),11µM*
COC(=O)c1ccc(Nc2nnc(-c3ccc(C)c(S(=O)(=O)N4CCN(C)CC4)c3)c3ccccc23)cc1,1.6µM*
COCC(=O)N1[C@H]2CC[C@@H]1c1cnc(-c3ccccc3)nc1C2,1%
OCc1cc(CC2(NC3CCC(CO)CC3)COC2)no1 (stereo not given),15%[44.1 µM]
CCc1ccc(S(=O)(=O)c2nnn3c2nc(Nc2ccc(F)cc2)c2cc(Cl)ccc23)cc1,1.3µM*
OCCn1cnc2cc(-c3n[nH]c(C4CCOC4)n3)ccc21 (stereo not given),-20%
CCN(CC)Cc1ccc2c(c1)CN(C(=O)c1ccsc1)CCO2,-24%
Cc1ccc(C2=CC(c3c(F)cccc3Cl)n3ncnc3N2)cc1C (stereo not given),3%
COc1ccc(-c2nnc3ccc(NC(C)C)nn23)nc1,i
CCOc1ccc(NC(=O)C2CCN(S(=O)(=O)c3c(C)noc3/C=C/c3c(C)cc(C)cc3C)CC2)cc1,63%
CC(=O)NC1(C)CCCN(Cc2cccc(Nc3ccncc3)c2)C1 (stereo not given),-23%[44.1 µM]
CCN(CC)CCn1c(=N)n(CC(O)COc2ccccc2C)c2ccccc21 (stereo not given),1.3µM*
CCCCCN1C(C(=O)c2ccccc2)=C(NC(=O)c2ccc(OC)c(OC)c2)c2ccccc2S1(=O)=O,89%
O=C(O)c1cncc(-c2cccc(CN3CCOCC3)c2)n1,-16%
COc1ccc(C2C=C(c3ccccc3)Nc3nc(NC(=O)/C=C/c4ccc(Cl)cc4)nn32)cc1 (stereo not given),10µM*
O=C(Cc1ccccc1)Nc1ccc([C@@H](O)[C@H]2COCC(=O)N2Cc2ccncc2)cc1,-25%[44.1 µM]
CCNc1ncc(C(=O)N[C@H](c2cccs2)C2CC(O)C2)cn1 (stereo not given in full),-25%
COc1ccccc1CCC(=O)N1CCc2nn(C)c(=O)n2CC1,19%
CCC(=O)C1=C(c2cccc([N+](=O)[O-])c2)N(C(=O)CC)n2c(nnc2-c2ccccc2)S1,1.1µM*
CN1C(=O)C2(CCN(Cc3ccnn3C)C2)c2ccccc21 (stereo not given),-22%[44.1 µM]
COc1ccc(/C=C/c2nc(C#N)c(NCc3ccc(C)cc3)o2)cc1OC,-20%
COc1cccc(OCc2nc(C(=O)N(C)Cc3cnc4ccccn34)co2)c1,-3%
CN(Cc1ccccc1C(F)(F)F)Cc1cccc2ccccc12,i
CCCCOc1cccc(C(=O)N(Cc2cccs2)c2ccc(OC)cc2)c1,0.32µM*
SMILES,Pf Dd2 growth
COc1ccc(C(=O)N2CC3CC(C2)[C@H]2CCCC(=O)N2C3)c(C)c1 (stereo not given in full),-7%
CN1CCCCCCN(S(=O)(=O)c2cccc(F)c2)[C@H]2CCC[C@H]2C1=O,2.5µM*
CS(=O)(=O)N(C1CC1)C1CCOC2(CCN(C(=O)COc3ccccc3)CC2)C1 (stereo not given),i
COc1ccc(C(=O)N2CCc3ccc(C(=O)NCc4cccc(OC)c4)cc32)cc1,-6%
O=C(c1ccccc1)N1CCC2(CC1)CC(N(Cc1ccccc1)C1CC1)CCO2 (stereo not given),i
Cc1cccc(OCCc2noc(C3CCCNC3)n2)c1 (stereo not given),5µM*
Cc1ccc(C(=O)N2CCc3nc(C(C)C)nc(-c4ccc(O)cc4)c3C2)cc1,i
CCCNC(=O)C1c2ccccc2C(=O)N(CCOC)C12CCCCC2 (stereo not given),0%
Cc1ccc(CNCc2c(C(=O)O)n(Cc3ccc(C)cc3)c3cc(C)ccc23)cc1,-13%
COCCOCC(=O)N1Cc2ccccc2OC2(CCN(C)CC2)C1,i
O=C(NC[C@H]1OC[C@@H](NC2CCC2)[C@@H]1O)c1ccncc1,-5%[44.1 µM]
CC(C)N1CCN(C2CCN(c3ccc4c(c3)CCC4)CC2)CC1CCO (stereo not given),-19%
Cc1noc(-c2cn(C3CCN(C(=O)c4ccc(C)s4)CC3)nn2)n1,i
Clc1ccc(CN2CCc3nc(N4CCN(c5ccccn5)CC4)ncc3C2)cc1,-5%
Cc1ccc(C2Cn3nnc(-c4nc(-c5ccc(C(F)(F)F)cc5)no4)c3CO2)c(C)c1 (stereo not given),4%
CC1=C(C(=O)Nc2ccc(Cl)cc2)C(c2ccccc2F)n2nc(SCc3cccc(Cl)c3)nc2N1 (stereo not given),36%
Cc1ccc2c(c1)C(c1ccccc1)N(C(=O)c1ccc(S(=O)(=O)N3CCCC3)cc1)CC(=O)N2 (stereo not given),-21%
CCNC(=O)c1n[nH]c2c1CN(C(=O)c1cccc(OC(F)(F)F)c1)CC2,2%
CCCCNC(=O)Cc1csc2nc(C)c(-c3cc(C)n(-c4cccc(C)c4)n3)c(=O)n12,i
Cc1noc([C@@H]2CN(S(=O)(=O)c3ccc4c(c3)OCCO4)C[C@H]2C(N)=O)n1,-9%
COc1cccc(C(=O)NC2CCN(c3cc(-c4ccccc4)[nH]n3)C2)c1 (stereo not given),i
Cc1ccc(C(=O)N2CCC3(CC2)N=C(c2ccccc2)NO3)cc1,i
CCC(C)Oc1ccc(CNC(=O)c2cn(CCN)nn2)cc1 (stereo not given),-19%
O=c1oc2c3c(ccc2c2ccccc12)OCN(Cc1cccc(Cl)c1)C3,10µM*
